Results filed as inconclusive are left out. Unless noted, calls come from the whole dose curve; as a rule, active = well fitted curve in either direction with a large enough effect (not every such curve was filed as active); inconclusive = small, poorly fitted or top-dose-only effect, or another doubt; inactive = flat fitted curve, though single readings scatter.
Legend:
[1] = AP1 Signaling Pathway (AID 357); conditions: ME-180 AP-1-bla reporter, EGF-induced, beta-lactamase ratio, 5 h; at 17.2 µM (top of the series) unless noted; note: % is set by controls: 0 for no effect and ±100 for the full control effect
In short: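 AP-1-bla ME-180 cells with beta-lactamase reporter under AP-1 response element, stimulated with EC50 EGF; compounds titrated, 5 hours at 37 degrees Celsius. CCF4 read at 460/530 nm ratio; positive and negative modulators judged by AC50.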

[2] = NFAT Signaling Pathway (AID 444); conditions: Jurkat NFAT-bla M1, carbachol, beta-lactamase ratio, 5 h; at 17.2 µM (top of the series) unless noted;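 note: carbachol stimulus at about its EC50 of 1 µM final; % is set by controls: 0 for no effect and ±100 for the full control effect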
In short: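 Read-out: CCF4 FRET ratio (460 nm/530 nm) after 1 h RT dye loading, used for %activity and AC50 from titration series. Cells: Jurkat NFAT-β-lactamase/M1 line, treated with compound plus 1 uM carbachol for 5 h, 37 °C.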

[3] = Stat Signaling Pathway (AID 446); conditions: ME-180 (cervical carcinoma) SIE beta-lactamase reporter, IL-6 stimulated, 5 h; at 17.2 µM (top of the series) unless noted;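 note: ME-180 cervical cancer cells given 40 pM IL-6 alongside compound; SIE-controlled beta-lactamase reporter measured as 460/530 nm FRET emission ratio; % is set by controls: 0 for no effect and ±100 for the full control effect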
In short: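 Compound effects on IL-6-induced STAT reporter activity were measured in ME-180 cells. After overnight culture, cells were co-treated with 40 pM IL-6 for 5 hrs before beta-lactamase substrate loading at room temperature.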

[4] = target: Glucocorticoid receptor (Homo sapiens) (UniProt P04150); assay: GR-GFP Redistribution (AID 450;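 active = compounds whose dose series gives a full or clear partial fitted curve of increased nuclear translocation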; note: potency is the fitted concentration of half-maximal effect); conditions: U2OS GR-GFP nuclear translocation, laser cytometry, 2 h; series mostly up to 20.6 µM
Sequence of Glucocorticoid receptor (Homo sapiens) (P04150 whole entry, looked up): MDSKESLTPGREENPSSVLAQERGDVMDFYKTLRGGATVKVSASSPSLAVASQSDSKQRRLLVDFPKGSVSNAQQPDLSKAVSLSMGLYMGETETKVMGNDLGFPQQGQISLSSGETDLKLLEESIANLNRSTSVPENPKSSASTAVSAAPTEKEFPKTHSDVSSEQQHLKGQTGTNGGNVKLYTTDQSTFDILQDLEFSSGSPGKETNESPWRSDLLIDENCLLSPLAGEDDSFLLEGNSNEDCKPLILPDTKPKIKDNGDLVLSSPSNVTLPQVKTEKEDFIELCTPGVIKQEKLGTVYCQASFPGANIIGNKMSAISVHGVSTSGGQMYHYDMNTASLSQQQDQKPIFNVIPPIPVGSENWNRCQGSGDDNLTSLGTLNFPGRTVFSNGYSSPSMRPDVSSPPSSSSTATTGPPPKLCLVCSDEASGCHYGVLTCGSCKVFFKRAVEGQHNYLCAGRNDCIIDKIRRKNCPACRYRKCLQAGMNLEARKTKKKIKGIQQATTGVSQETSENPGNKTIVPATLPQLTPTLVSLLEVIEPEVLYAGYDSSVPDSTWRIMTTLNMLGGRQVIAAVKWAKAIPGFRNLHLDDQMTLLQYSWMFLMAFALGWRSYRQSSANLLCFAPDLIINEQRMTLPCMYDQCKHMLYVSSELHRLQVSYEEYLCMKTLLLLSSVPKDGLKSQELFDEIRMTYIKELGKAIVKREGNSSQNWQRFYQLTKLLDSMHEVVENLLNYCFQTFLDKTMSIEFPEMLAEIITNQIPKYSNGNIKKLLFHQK

C=CCNc1nc(N2CCOCC2)c(C#N)c2c1CN(C)CC2
inactive: activity change, negative = inhibition [1] 4.63% | activity change, negative = inhibition [2] -4.25% | activity, negative = inhibition [3] 2.07% | Potency [4] > 20.6 µM

Cn1c(/C(C#N)=C/Nc2ccccn2)nc2ccccc21
inactive: activity change, negative = inhibition [1] -8.79% | activity change, negative = inhibition [2] -5.83% | activity, negative = inhibition [3] 8.51% | Potency [4] > 20.6 µM

CC1(C)Cc2c(c(N3CCOCC3)nc3snc(Br)c23)CO1
inactive: activity change, negative = inhibition [1] -5.9% | activity change, negative = inhibition [2] -26.2% | activity, negative = inhibition [3] 13.2% | Potency [4] > 20.6 µM

COc1cccc(C(=O)N2CCN(S(=O)(=O)Cc3ccccc3)CC2)c1OC
inactive: activity change, negative = inhibition [1] 8.1% | activity change, negative = inhibition [2] 18.1% | activity, negative = inhibition [3] -3.28% | Potency [4] > 20.6 µM

COc1nc(NS(=O)(=O)c2ccc(C)cc2)nc(C)c1Cl
inactive: activity change, negative = inhibition [1] 6.72% | activity change, negative = inhibition [2] -25.4% | activity, negative = inhibition [3] -5.69% | Potency [4] > 20.6 µM

COc1cccc(OC)c1C(=O)Nc1nc2ccc(S(C)(=O)=O)cc2s1
inactive: activity change, negative = inhibition [1] -25.1% | activity change, negative = inhibition [2] 21% | activity, negative = inhibition [3] -10.6% | Potency [4] > 20.6 µM

c1ccc(C2=Nn3c(nnc3-c3ccccn3)SC2)cc1
inactive: activity change, negative = inhibition [1] -4.27% | activity change, negative = inhibition [2] -8.45% | activity, negative = inhibition [3] 5.46% | Potency [4] > 20.6 µM

CC1C[C@@]2(NC(=O)NC2=O)C(C)CN1C (some centres not stated)
inactive: activity change, negative = inhibition [1] 5.36% | activity change, negative = inhibition [2] -4.32% | activity, negative = inhibition [3] 5.03% | Potency [4] > 20.6 µM

O=C1CC(c2ccco2)CC(O)=C1C=Nc1cc(Cl)ccc1O (configuration not stated)
inactive: activity change, negative = inhibition [1] -23.8% | activity change, negative = inhibition [2] -1.32% | activity, negative = inhibition [3] -10.9% | Potency [4] > 20.6 µM

CCc1nc2n[nH]c(N)c2c2c1CCCC2
inactive: activity change, negative = inhibition [1] -12.2% | activity change, negative = inhibition [2] 1.69% | activity, negative = inhibition [3] -2.34% | Potency [4] > 20.6 µM

CCN(CC)CCN1C(=O)C(=O)/C(=C(/O)c2ccc(F)cc2)C1c1ccncc1 (configuration not stated)
inactive: activity change, negative = inhibition [1] -7.07% | activity change, negative = inhibition [2] 17.1% | activity, negative = inhibition [3] 1.89% | Potency [4] > 20.6 µM

CC(=O)N1CCN(C2c3cccc4cccc(c34)C2NS(=O)(=O)c2ccccc2)CC1 (configuration not stated)
inactive: activity change, negative = inhibition [1] -3.48% | activity change, negative = inhibition [2] -9.38% | activity, negative = inhibition [3] 2.23% | Potency [4] > 20.6 µM

COc1ccc2[nH]c(C)c(C(=O)CN3CCN(C(=O)c4ccco4)CC3)c2c1
inactive: activity change, negative = inhibition [1] -11.2% | activity change, negative = inhibition [2] -1.42% | activity, negative = inhibition [3] -3.32% | Potency [4] > 20.6 µM

Cc1cc(N2C(=O)C(=O)/C(=C(/O)c3ccc(F)cc3)C2c2cccc(Br)c2)no1 (configuration not stated)
inactive: activity change, negative = inhibition [1] -7.98% | activity change, negative = inhibition [2] 2.37% | activity, negative = inhibition [3] -29.1% | Potency [4] > 20.6 µM

Cc1ccc(-n2ncc3c(NCCCOC(C)C)ncnc32)c(C)c1
inactive: activity change, negative = inhibition [1] -18.8% | activity change, negative = inhibition [2] 25.7% | activity, negative = inhibition [3] -8.86% | Potency [4] > 20.6 µM

COc1ccc(/C(O)=C2/C(=O)C(=O)N(CCN3CCOCC3)C2c2ccccn2)cc1OC (configuration not stated)
inactive: activity change, negative = inhibition [1] 3.25% | activity change, negative = inhibition [2] -11% | activity, negative = inhibition [3] -5.39% | Potency [4] > 20.6 µM

O=C1C=C(O)CC(c2cccs2)C1 (configuration not stated)
inactive: activity change, negative = inhibition [1] -0.0121% | activity change, negative = inhibition [2] -1.83% | activity, negative = inhibition [3] -2.06% | Potency [4] > 20.6 µM

C=CCSc1nc(C)c(CC=C)c(=O)[nH]1
inactive: activity change, negative = inhibition [1] -0.627% | activity change, negative = inhibition [2] -22.4% | activity, negative = inhibition [3] 0.0275% | Potency [4] > 20.6 µM
